Source: PubChem BioAssay
Sfp inh – qHTS Assay for Inhibitors of Bacillus subtilis Sfp phosphopantetheinyl transferase (PPTase); 4'-phosphopantetheinyl transferase ffp (Bacillus subtilis), Q9F4F7; Biochemical Sfp PPTase activity, qHTS; Potency, µM, for inactives: largest response in the series, negative = inhibition, hits mostly inhibitors; hit rate 3.5% among 310,000; AID 1490, 2009;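 also: the enzyme is Sfp with the accession as filed and its product quenches rhodamine fluorescence; 0% = enzyme reaction without inhibitor and -100% = no enzyme wells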
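Step 1, compound plus 15 nM Sfp-PPTase, 15 min, room temperature. Step 2, add rhodamine-CoA (5 uM) and BHQ-2-YbbR (12.5 uM). Step 3, read 525/598 nm fluorescence at 0 and 30 min.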
HP1b chromo inh – HTS for Inhibitors of HP1-beta Chromodomain Interactions with Methylated Histone Tails | Chromobox protein homolog 1 (Homo sapiens), P83916 | AlphaScreen HP1-beta / biotin-H3K9me3 peptide binding | Potency, µM (titrated, usually from 114 µM), without a hit: top-dose activity change, negative = inhibition, hits mostly inhibitors | hit rate 0.56% among 390,000 | AID 540317, 2011; also: nearly all actives have a fitted effect of over 70% in size
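AlphaScreen: HP1-beta (50 nM) preformed 30 min with biotin-H3(1-18)K9me3 peptide (50 nM) in PBS pH 7.4, 0.01% Tween-20. Compound added for 30 min at RT, then streptavidin donor/nickel chelate acceptor beads (10 ug/mL) for 30 min.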
PLK1 PBD inh – qHTS for Inhibitors of PLK1-PDB (polo-like kinase 1 - polo-box domain): Primary Screen. hit rate 2.8% among 360,000. Plk1 PBD binding of FITC phosphopeptide, fluorescence polarization. Potency, µM, inactives show max response, negative = inhibition, most hits filed as inhibitors. Serine/threonine-protein kinase PLK1 (Homo sapiens), P53350; also: series mostly up to about 57 µM; % is scaled to controls: 0 for no effect and ±100 for the full control effect; nearly all actives have a fitted effect of over 65% in size
Target sequence (P53350 whole entry, looked up, the tested form may be a part): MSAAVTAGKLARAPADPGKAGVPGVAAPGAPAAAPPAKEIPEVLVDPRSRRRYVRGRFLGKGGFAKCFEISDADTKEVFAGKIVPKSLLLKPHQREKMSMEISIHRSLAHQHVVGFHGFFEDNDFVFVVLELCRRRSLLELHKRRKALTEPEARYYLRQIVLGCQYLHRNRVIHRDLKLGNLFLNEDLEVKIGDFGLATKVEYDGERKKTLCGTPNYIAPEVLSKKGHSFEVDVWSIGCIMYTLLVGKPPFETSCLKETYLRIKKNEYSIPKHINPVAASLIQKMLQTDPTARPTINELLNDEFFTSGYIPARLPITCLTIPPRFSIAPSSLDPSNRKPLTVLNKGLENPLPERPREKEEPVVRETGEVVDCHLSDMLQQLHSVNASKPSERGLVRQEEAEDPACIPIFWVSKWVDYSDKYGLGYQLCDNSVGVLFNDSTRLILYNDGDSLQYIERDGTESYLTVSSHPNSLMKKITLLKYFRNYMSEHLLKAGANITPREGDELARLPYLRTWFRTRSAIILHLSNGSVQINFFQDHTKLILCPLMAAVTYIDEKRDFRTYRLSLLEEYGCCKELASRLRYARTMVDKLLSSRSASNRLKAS
BAZ2B block – qHTS Assay for Inhibitors of BAZ2B. Bromodomain adjacent to zinc finger domain protein 2B (Homo sapiens), Q9UIF8. AlphaScreen BAZ2B-H3K14Ac peptide displacement. Potency, µM (series often up to 114 µM), without a hit: at the top dose activity change, negative = inhibition, hits mostly inhibitors. AID 504333, 2011. hit rate 4.4% among 360,000; also: % is scaled to controls: 0 for no effect and ±100 for the full control effect; nearly all actives have a fitted effect of over 60% in size
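Compounds, titrated to a top concentration of 110 uM, were incubated 30 min at room temperature with preformed BAZ2B/acetyl-K14 H3 peptide complex (50 nM each). Proximity signal was measured by AlphaScreen after 20 min with beads.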
JMJD2A Tudor inh – qHTS Assay for Inhibitors of JMJD2A-Tudor Domain. Lysine-specific demethylase 4A (Homo sapiens), O75164. AlphaScreen JMJD2A-Tudor / H3K4me3 peptide binding. Potency, µM (series often up to 114 µM), for the others: at the top dose activity change, negative = inhibition, most hits filed as inhibitors. hit rate 4.4% among 390,000; also: % is scaled to controls: 0 for no effect and ±100 for the full control effect; nearly all actives have a fitted effect of over 50% in size
G9a inh – qHTS Assay for Inhibitors of Histone Lysine Methyltransferase G9a. Histone-lysine N-methyltransferase EHMT2 (Homo sapiens), Q96KQ7. G9a H3K9 monomethylation, AlphaScreen, 2 h. Potency, µM (doses to about 102 µM), inactives show at the highest dose activity, negative = inhibition, usual class: inhibitors. hit rate 8.8% among 350,000; also: % is scaled to controls: 0 for no effect and ±100 for the full control effect; nearly all actives have a fitted effect of over 75% in size
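Signal arises when biotinylated H3K9 peptide, once monomethylated, bridges streptavidin donor and antibody-captured acceptor beads. Enzyme at 20 nM was preincubated 15 min with test compounds; peptide 500 nM and SAM 20 uM then reacted for 2 h.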
An asterisk follows results filed as active; ? = inconclusive; / = not tested or not shown; ! = repeats disagree; [ ] = dose if it differs, or a comment. Compounds with a hit are over-represented: about 12% of the library has one in this group of screens. Calls follow the shape of the dose curve; as a rule, active = well fitted curve in the direction sought with a large enough effect; inconclusive = small, poorly fitted or top-dose-only effect, or another doubt; inactive = no such curve, though single readings can be large; an effect the other way counts as inactive or inconclusive. Potency is read from the fitted curve at half-maximal effect.

SMILES	Sfp inh	HP1b chromo inh	PLK1 PBD inh	BAZ2B block	JMJD2A Tudor inh	G9a inh
Cc1c(C(c2ccccc2)c2c(C)n(C)n(-c3ccccc3)c2=O)c(=O)n(-c2ccccc2)n1C	15%	28%	6%	-8%	-7%	17%
CCOC(=O)c1ccccc1NC(=O)CSc1cn(CC(=O)N2CCCCCC2)c2ccccc12	/	?	/	-20%	-4%	-18%[59 µM]
CCOC(=O)CSc1nc(-c2ccc(Cl)cc2)cc(C(F)(F)F)c1C#N	/	86%	/	16%	62%	27%[59 µM]
Cc1c(NC(=S)NC(=O)c2cccc(Cl)c2)c(=O)n(-c2ccccc2)n1C	-6%	21%	-4%	?	4%	/
CCCOc1ccc(N2C(=O)C3C(C(C)C)NC4(C(=O)c5ccccc5C4=O)C3C2=O)cc1 (centres undefined)	-2%	16%	-3%	-5%	-18%	?
Cc1ccc(S(=O)(=O)N2[C@@H](c3ccc(C(C)(C)C)cc3)C(C(=O)O)=CC[C@H]2c2ccc(Cl)cc2)cc1	/	56%	21µM*	/	-24%	/
CCn1nc(C)c(CNC(=O)C2CCC(=O)N(CCc3ccc(OC)cc3)C2)c1C (centres undefined)	10%	67%	-23%	-3%[57.1 µM]	-22%	-13%
N#C/C(=C\c1cc(Cl)cc(Cl)c1)c1cccnc1	3%	/	/	/	/	24%[59 µM]
C/C(=N\NC(=S)NC1CCCCC1)c1cccs1	8%	?	-1%	50µM*	?	?
COc1ccc(C(C)=O)cc1CN(c1ccccc1OC)S(=O)(=O)c1cccs1	11%	-4%	-1%	-1%	-18%	19%
COC(=O)CSc1nnc(-c2sc3cc(OC)ccc3c2Cl)n1C	3%	27%	-14%	-20%	9%[57.1 µM]	6.3µM*
O=C(NNC(=S)NC(=O)c1ccc(Br)cc1)c1cccc([N+](=O)[O-])c1	-6%	20%	27µM*	7%	-25%	35µM*
Cc1cccc(-n2c3nc(=O)n(C)c(=O)c-3cc3c(C)nn(-c4ccccc4)c32)c1C	/	46%	/	/	-3%	-12%[59 µM]
CCOc1ccc(N2CC(C(=O)NCC(=O)Nc3ccc(F)c(F)c3F)CC2=O)cc1 (centres undefined)	/	34%	-6%	8%	-12%	5%[12.7 µM]
Cc1ccc(NC(=O)C(C)OC(=O)CCN=C2NS(=O)(=O)c3ccccc32)cc1 (centres undefined)	/	21%	-5%	-3%	1%	?
CCCNC(=O)c1cc(C2CCCCN2C(=O)c2ccccc2)on1 (centres undefined)	/	/	-6%	/	/	/
COc1cc2ncnc(NCc3ccccc3F)c2cc1OC	5%	22%	9%	-4%	-19%	?
Cc1ccc(CS(=O)Cc2ccc(C(=O)N3CCN(c4ccccn4)CC3)o2)cc1 (centres undefined)	9%	28%	2%	1%	-7%	-7%
COCCOC(=O)c1c(C)oc2ccc(OS(C)(=O)=O)cc12	9%	29%	-2%	-23%	-13%	34%
COc1ccc(S(=O)(=O)N2CC=C(c3ccccc3)CC2)cc1OC	/	/	5%	/	/	/
CN(c1ccccc1)S(=O)(=O)c1cccc(NC(=O)c2nn(C)c(=O)c3ccccc23)c1	/	19%	-1%	6%	-24%	-6%[2.33 µM]
COC(=O)c1ccc(C(=O)OC)c(NC(=O)CSc2cccc[n+]2[O-])c1	-103%	?	24µM*	-3%	45µM*	/
COc1ccc(CN(C)CC(=O)Nc2ccccc2C(F)(F)F)cc1	6%	106%	-1%	8%	30%	60%
COc1cccc(/C(O)=C2/C(=O)C(=O)N(Cc3ccco3)C2c2ccncc2)c1 (centres undefined)	-24%	33%	-18%	?	?	28µM*
COc1ccc(N2CCN(C(=O)CCCN3C(=O)c4cccc5cccc(c45)C3=O)CC2)cc1	-16%	-31%	-11%	40µM*	?	/
SMILES	Sfp inh	HP1b chromo inh	PLK1 PBD inh	BAZ2B block	JMJD2A Tudor inh	G9a inh
O=c1[nH]c(Nc2ccc(F)cc2)cc2ccccc12	-27%	10%	-29%	-10%	-14%	11µM*
O=C(O)C(c1ccccc1)C1(O)CCC1 (centres undefined)	/	29%[57 µM]	-17%	/	-6%	/
CCOC(=O)c1cccc(NC(=O)c2cc(S(=O)(=O)N3CCCCCC3)cn2C)c1	/	16%[57 µM]	/	-7%	-19%	-2%[59 µM]
CCN1CCN(C2=C(NS(=O)(=O)c3ccccc3)C(=O)c3ccccc3C2=O)CC1	7%	-13%[57 µM]	-13%	?	-33%	0%[0.0925 µM]
CCOc1nc(NCCO)nc(Nc2cc(Cl)ccc2OC)n1	11%	8%	27µM*	-14%	-24%	-4%
COc1cccc(C2Nc3ccccc3C(=O)N2O)c1O (centres undefined)	1%	20%	-7%	?	-23%	10%[59 µM]
O=C(Nc1cccc(C(=O)O)c1)/C(=C\c1ccc2c(c1)OCO2)NC(=O)c1ccc(Br)o1	-2%	0%	?	-15%	-25%	-42%
COc1ccc(Nc2ccnc(Nc3ccc(OC)cc3)n2)cc1	-86%	?	-3%	45µM*	?	?
CC(C)c1ccc(S(=O)(=O)/N=C2/C=C(Sc3ncn[nH]3)C(=O)c3ccccc32)cc1	2µM*	18µM*	1.5µM*	45µM*	7.1µM*	1.6µM*
CCC(=O)Nc1ccc2nc(SCCOc3ccc(C)cc3)sc2c1	/	6%	/	-4%	-18%	-17%[59 µM]
Cc1ccc(S(=O)(=O)Cn2nnnc2C(C(C)C)N2CCSCC2)cc1 (centres undefined)	9%	25%	-11%	2%	-12%	35µM*
CCN1CCc2c(sc(NC(=S)NC(=O)c3ccc(Cl)cc3)c2C(N)=O)C1	16µM*	-27%	?	-27%	?	32µM*
CCOC(=O)N1CCC(Nc2c(NCCCN(CC)c3cccc(C)c3)c(=O)c2=O)CC1	3%	-8%	-13%	?	?	50µM*
Cc1ccc(C)c2[nH]c(=O)c(CN(Cc3ccc4c(c3)OCO4)Cc3nnnn3Cc3ccco3)cc12	50µM*	25%	-6%	-38%	-31%	-48%[59 µM]
CCS(=O)(=O)C1=NN2C(=N)/C(=C\c3ccc(OS(=O)(=O)c4ccccc4)cc3)C(=O)N=C2S1	?	5%	21µM*	50µM*	?	40µM*
Cc1cc(C)nc(N/N=C/c2ccccc2OCC(=O)O)n1	6.3µM*	0%	?	2%	2.5µM*	-4%[2.33 µM]
O=C(Nc1ccc(N2CCCCCC2)cc1)c1ccc[nH]1	/	?	-4%	45µM*	50µM*	-26%[2.33 µM]
COc1ccc(-c2c3c(=O)n(C)c(=O)n(C)c3cn2Cc2cccnc2)cc1	-3%	47%	-21%	-8%	-9%	10µM*
Cc1ccnc(NC(=O)CCC(=O)N(CC(=O)NCc2ccccc2)c2ccc3c(c2)OCO3)c1	0%	-14%	3µM*	0%	-23%[11.4 µM]	-17%[59 µM]
